Laboratory results as given in PubChem BioAssay (NCATS).
“And” between values parts separate entries of the source, which are not always exact repeats. Equal values may be shown once. Results filed as inconclusive are left out. The source made the active and inactive calls. Calls come from the whole dose curve; as a rule, active = well fitted inhibition curve with a large enough effect; inconclusive = small, poorly fitted or top-dose-only effect; inactive = flat fitted curve, though single readings scatter. Where a SMILES comes first, the peptide text is derived from it.

Key:
[1] = system: CRL-7250; test: Cytotoxic Profiling of Annotated Libraries Using Quantitative High-Throughput Screening (AID 1296008); details: Five cell lines viability, CellTiter-Glo ATP luminescence, 48-72 h; max response: active compounds read low; for max response: % is set by controls: 0 for no effect and ±100 for the full control effect
How it was run: (§1)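 Cytotoxicity was measured as CellTiter-Glo ATP luminescence, read after 10 min at room temperature. Compound treatment of the cells lasted 48 or 72 hr at 37 degrees Celsius in a qHTS format.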

[2] = system: HEK293; test: as above; details: Five cell lines viability, CellTiter-Glo ATP luminescence, 48-72 h; max response: active compounds read low
How it was run: as §1

[3] = system: HaCat; test: as above; details: Five cell lines viability, CellTiter-Glo ATP luminescence, 48-72 h; max response: active compounds read low
How it was run: as §1

[4] = system: KB-3-1; test: as above; details: Five cell lines viability, CellTiter-Glo ATP luminescence, 48-72 h; max response: active compounds read low
How it was run: as §1

[5] = system: NIH3T3; test: as above; details: Five cell lines viability, CellTiter-Glo ATP luminescence, 48-72 h; max response: active compounds read low
How it was run: as §1

[6] = system: HACAT; test: qHTS assay to identify novel small-molecules to repurpose for Merkel cell carcinoma treatment (AID 1296009); details: MCC and control cell lines, CellTiter-Glo viability, 72 h; at 44.8 µM (top of the series) unless noted
How it was run: (§2)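 Cell viability, measured as CellTiter-Glo luminescence, was normalized between DMSO and no-cell wells. The cells had been exposed to 8- or 11-point compound dilutions for 72 hr at 37 degree celsius.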

[7] = system: HEK293T; test: as above; details: MCC and control cell lines, CellTiter-Glo viability, 72 h; series mostly up to 44.8 µM
How it was run: as §2
Note: nearly all actives have a fitted effect of over 60% in size.

CC1CCC2(C(=O)OC3OC(CO)C(O)C(O)C3O)CCC3(C)C(=CCC4C5(C)CC(O)C(O)C(C)(C(=O)O)C5CCC43C)C2C1(C)O (stereo not given)
inactive: max response [1] 3.23% | outcome [2] | outcome [3] | max response [4] 1.03% | outcome [5] | outcome [6] inactive [at 17.4 µM] | Potency [7]

CC1CCC2(O1)C(C)(C)CC(O[C@@H]1O[C@H](CO[C@@H]3OC[C@](O)(CO)[C@H]3O)[C@@H](O)[C@H](O)[C@H]1O)CC2(C)O (stereo not given in full)
inactive: max response [1] -0.207% | outcome [2] | outcome [3] | outcome [4] | outcome [5] | outcome [6] inactive [at 17.4 µM] | Potency [7]

CC1(CCC(=O)O)C(=O)C=CC23CC4CC(OC4(C)C2O)C13 (stereo not given)
inactive: max response [1] 3.62% | outcome [2] | outcome [3] | max response [4] 2.02% | outcome [5] | outcome [6] | Potency [7]

COc1cccc(-c2ccc([C@@H](Oc3cc(-c4ccc(C[C@H](N)C(=O)O)cc4)nc(N)n3)C(F)(F)F)cc2)c1
inactive: outcome [1] | outcome [2] | outcome [3] | outcome [4] | outcome [5] | outcome [6] | Potency [7]

C[C@@H](O)[C@H](N)C(=O)N1CCC[C@H]1C(=O)N1CCC[C@H]1C(=O)N[C@H](C(N)=O)[C@@H](C)O (H-TPPT-NH2)
inactive: outcome [1] | outcome [2] | outcome [3] | outcome [4] | outcome [5] | outcome [6] inactive [at 9.27 µM] | outcome [7] inactive [at 9.27 µM]

CC(=O)OC(C)OC(=O)C(C)c1ccc(-c2ccccc2)c(F)c1 (stereo not given)
inactive: max response [1] -4.19% | max response [2] -11.4% | outcome [3] | max response [4] 1.74% and -23.2% | outcome [5] | outcome [6]

CC1(C)C(O)CCC2(C)C1C(O)C=C1COC(=O)C12O (stereo not given)
inactive: max response [1] 2.08% | outcome [2] | outcome [3] | max response [4] 5.78% | max response [5] 0.735% | outcome [6] | Potency [7]

O=C(O)CCc1cc2ccoc2cc1O[C@@H]1O[C@H](CO[C@@H]2OC[C@](O)(CO)[C@H]2O)[C@@H](O)[C@H](O)[C@H]1O
inactive: max response [1] -5.99% | outcome [2] | outcome [3] | max response [4] 9.81% | max response [5] -2.27% | outcome [6] inactive [at 17.4 µM] | Potency [7]

CCCCN(CCCC)C(=O)CN1C[C@H](c2ccc3c(c2)OCO3)[C@@H](C(=O)O)[C@@H]1c1ccc(OC)cc1
inactive: max response [1] -2.69% | outcome [2] | outcome [3] | outcome [4] | max response [5] 2.42% and 5% | outcome [6] | Potency [7]

CC1(C)OC(=O)C(OCC2CC2)=C1c1ccc(S(C)(=O)=O)cc1
inactive: outcome [1] | outcome [2] | outcome [3] | outcome [4] | outcome [5] | outcome [6] | Potency [7]

Cc1cc(C)cc(NC(=O)Cc2ccc(OC(C)(C)C(=O)O)cc2)c1
inactive: max response [1] 0.247% | outcome [2] | outcome [3] | outcome [4] | max response [5] -1.99% | outcome [6] | Potency [7]

Nc1ncnc2c1ncn2[C@H]1CCCO1
inactive: max response [1] -0.0341% | outcome [2] | outcome [3] | outcome [4] | outcome [5] | outcome [6] | Potency [7]

CC1(O)CCC2C(C(=O)O)=COC(OC3OC(CO)C(O)C(O)C3OC(=O)/C=C/c3ccc(O)cc3)C21 (stereo not given)
inactive: outcome [1] | outcome [2] | outcome [3] | max response [4] 8.2% | outcome [5] | outcome [6] inactive [at 17.4 µM] | Potency [7]

CC1OC(O[C@H]2[C@@H](O)C[C@@]3(C)C([C@H](O)C[C@]4(C)C3CC=C3C5CC(C)(C)CC[C@]5(C(=O)OC5OC(CO)C(O)C(O)C5OC5OCC(OC6OCC(OC7OCC(O)C(O)C7O)C(O)C6O)C(OC6OCC(O)(CO)C6O)C5O)CC[C@]34C)[C@]2(C)CO)C(O)C(O)C1O (stereo not given in full)
inactive: outcome [1] | outcome [2] | outcome [3] | max response [4] 0.161% | outcome [5] | outcome [6] inactive [at 9.27 µM] | outcome [7] inactive [at 9.27 µM]

C=C1CCC2C(C)(C)CC(=O)CC2(C)C1CCC(C)CCOC(C)=O (stereo not given)
inactive: outcome [1] | outcome [2] | outcome [3] | max response [4] 5.05% | outcome [5] | outcome [6] | Potency [7]

C=CCc1ccc(O[C@@H]2O[C@H](CO)[C@@H](O)[C@H](O)[C@H]2O)c(OC)c1
inactive: max response [1] -5.9% | outcome [2] | outcome [3] | outcome [4] | outcome [5] | outcome [6] | Potency [7]

CCOc1ccc(C(Nc2ccccn2)c2ccc3ccc(C)nc3c2O)cc1C (stereo not given)
inactive: outcome [1] | outcome [2] | outcome [3] | max response [4] -0.87% | max response [5] -16.7% | outcome [6] | Potency [7]

COc1cc(C2Oc3c(OC)cc(/C=C/C(=O)OC[C@H]4O[C@@H](OC(C)(C)C(=O)O)[C@H](O)[C@@H](O)[C@@H]4O)cc3C2CO)ccc1O (stereo not given in full)
inactive: outcome [1] | outcome [2] | outcome [3] | max response [4] 0.492% | max response [5] 1.11% | outcome [6] inactive [at 17.4 µM] | Potency [7]

CCOC(=O)c1ccnc(CNCC(=O)N(CC)CCN(C)C)c1
inactive: max response [1] 3.74% | outcome [2] | outcome [3] | max response [4] 5.64% | outcome [5] | outcome [6] | Potency [7]

CC1CCC2C(C)(C)C(O)CCC2(C)C12Cc1c(O)cc3c(c1O2)C(N)=NC3 (stereo not given)
inactive: max response [1] -9.29% | outcome [2] | outcome [3] | outcome [4] | outcome [5] | outcome [6] | Potency [7]

C=C1CCC[C@]2(C)C[C@]3(O)OC(=O)C(C)=C3C[C@@H]12
inactive: outcome [1] | outcome [2] | outcome [3] | outcome [4] | outcome [5] | outcome [6] | Potency [7]

C=C[C@](C)(CC/C=C(\C)C(=O)O)O[C@@H]1OC[C@H](O)[C@H](O)[C@H]1O
inactive: max response [1] -0.0118% | outcome [2] | outcome [3] | max response [4] 3.33% | max response [5] 2.21% | outcome [6] | Potency [7]

CC1=CC[C@]2(C(=O)O[C@@H]3O[C@H](CO[C@@H]4O[C@H](CO)[C@@H](O[C@@H]5O[C@@H](C)[C@H](O)[C@@H](O)[C@H]5O)[C@H](O)[C@H]4O)[C@@H](O)[C@H](O)[C@H]3O)CC[C@]3(C)C(CCC4[C@@]5(C)C[C@@H](O)[C@H](O)[C@@](C)(CO)C5CC[C@]43C)C2C1C (stereo not given in full)
inactive: max response [1] -9.97% | outcome [2] | outcome [3] | max response [4] 0.857% | outcome [5] | outcome [6] inactive [at 9.27 µM] | outcome [7] inactive [at 9.27 µM]

CC1(C)CC2C3=CCC4C5(C)CCC(OC6OC(C(=O)O)C(O)C(O)C6OC6OC(CO)C(O)C(O)C6OC6OC(CO)C(O)C(O)C6O)C(C)(CO)C5CCC4(C)C3(C)CCC2(C)C(OC2OCC(O)C(OC3OC(CO)C(O)C(O)C3O)C2O)C1O (stereo not given)
inactive: max response [1] 2.95% | outcome [2] | outcome [3] | max response [4] 5.61% | max response [5] -17.3% | outcome [6] inactive [at 9.27 µM] | outcome [7] inactive [at 9.27 µM]

C[C@H]1[C@H](C)CC[C@]2(C(=O)O)CC[C@]3(C)C(=CC[C@@H]4[C@@]5(C)C[C@@H](O)[C@H](O)[C@@](C)(CO)[C@@H]5CC[C@]43C)[C@H]12
inactive: max response [1] 0.188% | outcome [2] | outcome [3] | outcome [4] | max response [5] 4.85% | outcome [6] | Potency [7]

CC1CCC2C(C(=O)O)=CC3C(O)C(C)(C)CC123 (stereo not given)
inactive: max response [1] -11.2% | outcome [2] | outcome [3] | outcome [4] | max response [5] -3.55% | outcome [6] | Potency [7]

C=C1C[C@]23C[C@H]1CC[C@H]2[C@@]12C=C[C@H](O)[C@@](C)(C(=O)O1)[C@H]2[C@@H]3C(=O)O
inactive: max response [1] -5.97% | outcome [2] | outcome [3] | outcome [4] | outcome [5] | outcome [6] | Potency [7]

CCC(CC)n1ccc2c(C(=O)NCc3c(C)cc(C)[nH]c3=O)cc(C#N)cc21
inactive: max response [1] -1.01% | outcome [2] | outcome [3] | max response [4] 2.42% | max response [5] -0.643% | outcome [6] | Potency [7]

CC1CC(O)CC(C)(C)C1(O)CCO (stereo not given)
inactive: max response [1] -5.35% | outcome [2] | outcome [3] | outcome [4] | max response [5] 0.3% | outcome [6] inactive [at 92 µM] | Potency [7]

CC12CCC3C(C)(C)C(O)CCC3(C)C1Cc1c(oc(C(=O)O)cc1=O)O2 (stereo not given)
inactive: outcome [1] | outcome [2] | outcome [3] | outcome [4] | max response [5] 1.94% | outcome [6] | Potency [7]

O=C(CCCCc1ccc2ccccc2c1)C(F)(F)F
inactive: max response [1] 3.49% | outcome [2] | outcome [3] | max response [4] 2.37% | outcome [5] | outcome [6] inactive [at 92 µM] | Potency [7]

CC(C)=CC/C=C(/C)[C@H]1CC[C@]2(C)[C@@H]1[C@H](O)CC1[C@@]3(C)CC[C@H](O)C(C)(C)[C@@H]3[C@@H](O[C@@H]3O[C@H](CO)[C@@H](O)[C@H](O)[C@H]3O[C@@H]3O[C@@H](C)[C@H](O)[C@@H](O)[C@H]3O)C[C@]12C (stereo not given in full)
inactive: max response [1] -7.49% | outcome [2] | outcome [3] | max response [4] 7.96% | outcome [5] | outcome [6] inactive [at 17.4 µM] | Potency [7]

Cc1cn2c(N)c(Cl)cc(C(=O)NCC3CCN(CC(C)C)CC3)c2n1
inactive: max response [1] -6.05% | outcome [2] | outcome [3] | max response [4] -3.78% | outcome [5] | outcome [6] | Potency [7]
